Inconclusive results are not listed. Active and inactive are the calls of the source. The call rests on the fitted dose curve; in most records, active means well fitted curve in the direction sought with a large enough effect; inconclusive means small, poorly fitted or top-dose-only effect, or another doubt; inactive means no such curve, though single readings can be large; an effect the other way counts as inactive or inconclusive.
Tests used:
[1] = system: CRL-7250; assay: Cytotoxic Profiling of Annotated Libraries Using Quantitative High-Throughput Screening (AID 1296008); conditions: Five cell lines viability, CellTiter-Glo ATP luminescence, 48-72 h; max response: stronger effect = lower value; further: nearly all actives have a fitted effect of over 60% in size; on max response: on the % scale 0 is the no-effect control and ±100 the full control effect
Summary of the method: (§1)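 Cells exposed to compounds for 48 or 72 hr at 37 degrees Celsius. Viability read as ATP-coupled luminescence with CellTiter-Glo after 10 min at room temperature.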

[2] = system: HEK293; assay: as above; conditions: Five cell lines viability, CellTiter-Glo ATP luminescence, 48-72 h; max response: stronger effect = lower value
Summary of the method: as §1

[3] = system: HaCat; assay: as above; conditions: Five cell lines viability, CellTiter-Glo ATP luminescence, 48-72 h; max response: stronger effect = lower value
Summary of the method: as §1

[4] = system: KB-3-1; assay: as above; conditions: Five cell lines viability, CellTiter-Glo ATP luminescence, 48-72 h; max response: stronger effect = lower value
Summary of the method: as §1

[5] = system: NIH3T3; assay: as above; conditions: Five cell lines viability, CellTiter-Glo ATP luminescence, 48-72 h; max response: stronger effect = lower value
Summary of the method: as §1

[6] = system: HACAT; assay: qHTS assay to identify novel small-molecules to repurpose for Merkel cell carcinoma treatment (AID 1296009); conditions: MCC and control cell lines, CellTiter-Glo viability, 72 h; at 44.8 µM (top of the series) unless noted; further: nearly all actives have a fitted effect of over 60% in size
Summary of the method: (§2)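 Cells were treated for 72 hr at 37 degree celsius with compounds in 8- or 11-point dose response. Viability was read by CellTiter-Glo luminescence, normalized to no-cell (cytotoxicity) and DMSO controls.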

[7] = system: NIH3T3; assay: as above; conditions: MCC and control cell lines, CellTiter-Glo viability, 72 h; at 44.8 µM (top of the series) unless noted
Summary of the method: as §2

[8] = system: C33A; assay: Primary qHTS to identify gynecologic anti-cancer compounds using libraries of approved drugs and bioactive compounds (AID 1345084); conditions: Gynecologic cancer cell panel viability, ATPlite luminescence, 48 h; series mostly up to 57.5 µM; further: on the % scale 0 is the no-effect control and ±100 the full control effect; nearly all actives have a fitted effect of over 55% in size
Summary of the method: (§3)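 Cell viability after 48 h drug treatment, ATPlite luminescence readout; five doses.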

[9] = system: CAOV3; assay: as above; conditions: Gynecologic cancer cell panel viability, ATPlite luminescence, 48 h; series mostly up to 57.5 µM
Summary of the method: as §3

[10] = system: CASKI; assay: as above; conditions: Gynecologic cancer cell panel viability, ATPlite luminescence, 48 h; series mostly up to 57.5 µM
Summary of the method: as §3

[11] = system: Es-2; assay: as above; conditions: Gynecologic cancer cell panel viability, ATPlite luminescence, 48 h; series mostly up to 57.5 µM
Summary of the method: as §3

[12] = system: HeLa; assay: as above; conditions: Gynecologic cancer cell panel viability, ATPlite luminescence, 48 h; series mostly up to 57.5 µM
Summary of the method: as §3

[13] = system: Hek293T; assay: as above; conditions: Gynecologic cancer cell panel viability, ATPlite luminescence, 48 h, control line for the selectivity index; series mostly up to 57.5 µM
Summary of the method: as §3

[14] = system: JEG-3; assay: as above; conditions: Gynecologic cancer cell panel viability, ATPlite luminescence, 48 h; series mostly up to 57.5 µM
Summary of the method: as §3

O=C(/C=C/c1ccc(O)cc1)O[C@H]1[C@H](OC2CCCCC2O)O[C@H](CO)[C@@H](O)[C@@H]1O (stereo partly drawn)
inactive: max response [1] -2.64% | max response [2] 2.98% | outcome [3] | max response [4] 5.56% | outcome [5] | outcome [6] inactive [at 17.4 µM] | outcome [7] inactive [at 17.4 µM] | Potency [8] | Potency [9] | outcome [10] | Potency [11] | Potency [12] | Potency [13] | Potency [14]

C/C=C/C=C/C(=O)OC1CC/C=C/C(O)C(O)C(CCC)OC1=O (stereo not drawn)
inactive: max response [1] -18.3% | max response [2] 4.94% | outcome [3] | max response [4] 4.6% | outcome [5] | outcome [6] | outcome [7] | Potency [8] | Potency [9] | outcome [10] | Potency [11] | Potency [12] | Potency [13] | Potency [14]

C=C1CC[C@@]2(OC1)O[C@H]1CC3[C@@H]4CC=C5C[C@@H](O)C[C@@H](O[C@@H]6OC[C@H](O)[C@H](O)[C@H]6O[C@@H]6O[C@@H](C)[C@H](O)[C@@H](O)[C@H]6O)[C@]5(C)C4CC[C@]3(C)[C@H]1[C@@H]2C (stereo partly drawn)
inactive: outcome [1] | max response [2] -17.1% | outcome [3] | outcome [4] | outcome [5] | outcome [6] inactive [at 17.4 µM] | outcome [7] inactive [at 17.4 µM] | Potency [8] | Potency [9] | outcome [10] | Potency [11] | Potency [12] | Potency [13] | Potency [14]

CCC(C)C1NC(=O)C2C(C)CCN2C(=O)C(CC(O)CO)OC(=O)CCNC(=O)C(C)N(C)C(=O)C(C(C)C)N(C)C1=O (stereo not drawn)
inactive: max response [1] -3.99% | max response [2] -0.256% | outcome [3] | max response [4] 0.529% | outcome [5] | outcome [6] inactive [at 17.4 µM] | outcome [7] inactive [at 17.4 µM] | Potency [8] | Potency [9] | outcome [10] | Potency [11] | Potency [12] | Potency [13] | Potency [14]

C/C=C(\C)C(=O)OC[C@H]1O[C@H](O[C@H]2O[C@H](CO)[C@@H](O)[C@H](O)[C@H]2O[C@@H]2O[C@H](CO)[C@@H](O)[C@H](O)[C@H]2O)[C@H](O[C@@H]2O[C@H](CO)[C@@H](O)[C@H](O)[C@H]2O)[C@@H](O)[C@@H]1O
inactive: max response [1] 0.965% | max response [2] -1.76% | outcome [3] | outcome [4] | outcome [5] | outcome [6] inactive [at 17.4 µM] | outcome [7] inactive [at 17.4 µM] | Potency [8] | Potency [9] | outcome [10] | Potency [11] | Potency [12] | Potency [13] | Potency [14]

Nc1ccc(-n2nc(C(F)(F)F)cc2C(F)(F)F)cc1
inactive: max response [1] 1.57% | max response [2] -3.16% | outcome [3] | max response [4] 7.09% | outcome [5] | outcome [6] | outcome [7] | Potency [8] | Potency [9] | outcome [10] | Potency [11] | Potency [12] | Potency [13] | Potency [14]

COC(=O)C1=CO[C@@H](O[C@@H]2O[C@H](CO)[C@@H](O)[C@H](O)[C@H]2O)/C(=C\CO)[C@@H]1CC(=O)OCCc1ccc(O)cc1
inactive: max response [1] 0.106% | max response [2] 2.34% | outcome [3] | outcome [4] | outcome [5] | outcome [6] inactive [at 17.4 µM] | outcome [7] inactive [at 17.4 µM] | Potency [8] | Potency [9] | outcome [10] | Potency [11] | Potency [12] | Potency [13] | Potency [14]

C=C1CC2C3(C)C=CC(=O)OC(C)(C)C3CC(OC(C)=O)C2(C)C2C(=O)OC(C)C(=O)C12C (stereo not drawn)
inactive: max response [1] -1.41% | max response [2] -7.78% | outcome [3] | max response [4] 1.96% | outcome [5] | outcome [6] inactive [at 17.4 µM] | outcome [7] inactive [at 17.4 µM] | Potency [8] | Potency [9] | outcome [10] | Potency [11] | Potency [12] | Potency [13] | Potency [14]

COCCCc1sc(-c2ccccc2)nc1C(=O)Nc1ccccc1-c1nc2cc(CN3CCCC3)cnc2s1
inactive: outcome [1] | max response [2] -7.81% | outcome [3] | outcome [4] | outcome [5] | outcome [6] inactive [at 17.4 µM] | outcome [7] inactive [at 17.4 µM] | Potency [8] | Potency [9] | outcome [10] | Potency [11] | Potency [12] | Potency [13] | Potency [14]

CC(=O)OC/C(=C/C(=O)O)CC[C@@H]1C(C)=CC(=O)[C@@H]2C(C)(C)CCC[C@@]12C
inactive: outcome [1] | max response [2] -0.879% | outcome [3] | max response [4] -6.11% | outcome [5] | outcome [6] | outcome [7] | Potency [8] | Potency [9] | outcome [10] | Potency [11] | Potency [12] | Potency [13] | Potency [14]

C=CCc1ccc(O[C@@H]2O[C@H](CO)[C@@H](O)[C@H](O)[C@H]2O)c(O[C@@H]2O[C@H](CO)[C@@H](O)[C@H](O)[C@H]2O)c1
inactive: max response [1] -3.11% | max response [2] -0.299% | outcome [3] | outcome [4] | outcome [5] | outcome [6] inactive [at 17.4 µM] | outcome [7] inactive [at 17.4 µM] | Potency [8] | Potency [9] | outcome [10] | Potency [11] | Potency [12] | Potency [13] | Potency [14]

CCCCNc1nc(N)c2[nH]c(=O)n(Cc3ccc(OCCN(C)C)nc3)c2n1
inactive: max response [1] -6.94% | max response [2] -20.1% | outcome [3] | outcome [4] | outcome [5] inactive; activator | outcome [6] | outcome [7] inactive; activator | Potency [8] | Potency [9] | outcome [10] | Potency [11] | Potency [12] | Potency [13] | Potency [14]

From PubChem BioAssay (NCATS)
